In PubChem BioAssay (NCI) one finds growth data, which are given here for 13 compounds.

About 83,000 compounds went through this panel and 20% of them were active in at least one assay; those are over-represented in the sample as a whole.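 Cell lines were cultured in 96-well plates, exposed to a single compound concentration, and assessed for percent growth 48 hours later.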 A number with no mark means an inactive call. Calls of active or inactive are those of the source. The calls were made as follows: active = growth percent below 10; inactive = the rest.

Among the test systems are DU-145 prostate; K-562 leukemia; MALME-3M melanoma; MDA-MB-231 breast; RXF 393 renal; SF-268 CNS; SF-295 CNS; SF-539 CNS; UACC-257 melanoma; M14 melanoma.
Assay in all cases: NCI-60 one-dose screen, 48 h (100 = growth as untreated, 0 = no growth, -100 = all killed)
Common to all, as to conditions: 10 µM unless noted

Consider `O=C1Nc2cc(-c3cccc([N+](=O)[O-])c3)ccc2/C1=C/c1ccc[nH]1`, for which the growth in the assay with DU-145 prostate was 111%; with K-562 leukemia, 72.2%; with MALME-3M melanoma it was 89%; in the assay on MDA-MB-231 breast, 39.5%; in the assay on RXF 393 renal, 82.1%; with SF-268 CNS it was 97.1%. The growth with SF-295 CNS is 99.8%; in the assay on SF-539 CNS, 93.5%; in the assay with UACC-257 melanoma it was 107%; with M14 melanoma, 89.8%.
Turning to `O=[N+]([O-])CC(c1ccccc1)c1c[nH]c2ccccc12` (stereo not given), the growth with DU-145 prostate was 84.1%; in the assay with K-562 leukemia, 10%; in the assay with MALME-3M melanoma, 57.3%; in the assay with MDA-MB-231 breast, 46.1%; in the assay on RXF 393 renal, 64.3%; in the assay on SF-268 CNS, 65.1%. Moreover, the growth with SF-295 CNS was 44.1%; with SF-539 CNS, 50.2%; with UACC-257 melanoma it was 55.8%; in the assay with M14 melanoma, 23.2%.
Regarding `O=C(c1nc2ccccc2[nH]1)C1C(c2ccc(Br)cc2)C2CC3CCCC[C@H]3N2[C@@]12C(=O)Nc1cc(Cl)ccc12` (stereo not given in full), the growth is 52% in the assay on DU-145 prostate; 25.3% in the assay on K-562 leukemia; 32% in the assay on MALME-3M melanoma; 41.6% with MDA-MB-231 breast; 34% in the assay on RXF 393 renal; 42% with SF-268 CNS. Besides, the growth was 31.6% in the assay on SF-295 CNS, 56% in the assay with SF-539 CNS, 43.2% in the assay with UACC-257 melanoma and 26.9% in the assay on M14 melanoma.
In the case of `COc1ccc(N2CCN(c3ccc(NC4=C(Cl)C(=O)c5ncccc5C4=O)cc3)CC2)cc1`, the growth is 35.3% in the assay with DU-145 prostate; 4.16% (active) in the assay with K-562 leukemia; 31% in the assay on MALME-3M melanoma; 56.7% in the assay with MDA-MB-231 breast; 62.6% in the assay with RXF 393 renal; 40% in the assay on SF-268 CNS. Moreover, the growth is 81.2% in the assay with SF-295 CNS, 39.4% with SF-539 CNS, 35.6% with UACC-257 melanoma and 53.6% in the assay on M14 melanoma.
For the compound `COC(=O)C(OC(C)=O)C(OC(C)=O)c1ccc(OC)c(OC)c1` (stereo not given), the growth with DU-145 prostate is 102%; in the assay with K-562 leukemia, 83.2%; in the assay with MALME-3M melanoma, 104%; with MDA-MB-231 breast, 92.7%; with RXF 393 renal, 125%; in the assay on SF-268 CNS it was 99.6%. In addition, the growth with SF-295 CNS was 101%; in the assay with SF-539 CNS it was 105%; with UACC-257 melanoma, 82.5%; with M14 melanoma, 93.9%.
On to `N#Cc1c(NC(=O)NCc2ccccc2)sc2c1CCCC2`, for which the growth was 10.1% in the assay on DU-145 prostate; 14% with K-562 leukemia; 47.5% in the assay with MALME-3M melanoma; 18.8% in the assay on MDA-MB-231 breast; 0.0173% (active) in the assay with RXF 393 renal; 46.9% in the assay on SF-268 CNS. The growth in the assay with SF-295 CNS is 21%; in the assay with SF-539 CNS, -1.85% (active); in the assay with UACC-257 melanoma, 68%; with M14 melanoma, 10.6%.
Turning to `Cc1ccc(NC(=O)c2cc(-c3nc4ccccc4s3)c(=O)n(NS(=O)(=O)c3ccc(Cl)cc3)c2N)cc1`, the growth is 107% in the assay with DU-145 prostate; 100% in the assay with K-562 leukemia; 112% in the assay on MALME-3M melanoma; 96.1% with MDA-MB-231 breast; 112% in the assay with RXF 393 renal; 94.2% in the assay on SF-268 CNS. In addition, the growth in the assay on SF-295 CNS is 101%; in the assay with SF-539 CNS, 97.2%; in the assay on UACC-257 melanoma, 104%; in the assay on M14 melanoma, 99.4%.
Regarding `CC(C)(C)c1ccc(NS(=O)(=O)c2ccc3nc(NC(=O)c4cnccn4)[nH]c3c2)cc1`, the growth in the assay with DU-145 prostate is 34.3%; in the assay on K-562 leukemia it was 15.7%; with MALME-3M melanoma, 31.9%; in the assay with MDA-MB-231 breast, 50.5%; with RXF 393 renal it was 13.5%; in the assay with SF-268 CNS, 37.7%. For the same compound, the growth in the assay with SF-295 CNS is 35%; with SF-539 CNS, -0.716% (active); with UACC-257 melanoma, 46.7%; with M14 melanoma, 35.1%.
As to `CNC(=O)c1cccc(Cn2nc(C)c(NC(=O)c3ccc(COc4ccc(C(F)(F)F)cc4C)cc3)c2C)n1`, the growth is 61.2% in the assay on DU-145 prostate; 30.4% with K-562 leukemia; 83.8% with MALME-3M melanoma; 75.2% with MDA-MB-231 breast; 64.5% with RXF 393 renal; 61.2% with SF-268 CNS. For the same compound, the growth with SF-295 CNS is 25.8%; in the assay on SF-539 CNS, 72%; with UACC-257 melanoma, 20.7%; in the assay on M14 melanoma it was 53.7%.
As to `Cc1cc2c(C(=O)NCC#N)cccc2n1-c1nc2c(c(NCc3ccccc3)n1)CCCC2`, the growth was 2.51% (active) in the assay with DU-145 prostate; 1.31% (active) with K-562 leukemia; -72.1% (active) with MALME-3M melanoma; -78.9% (active) in the assay with MDA-MB-231 breast; -68.9% (active) in the assay with RXF 393 renal; -35.1% (active) with SF-268 CNS. In addition, the growth with SF-295 CNS was -76.2% (active); with SF-539 CNS, -24.5% (active); with UACC-257 melanoma, -36.4% (active); in the assay on M14 melanoma, -45% (active).
As for `C/C(=N\NC(=O)CSc1nc2ccccc2c(=O)n1Cc1ccc(S(N)(=O)=O)cc1)c1ccc(F)cc1`, the growth in the assay with DU-145 prostate was 111%; with K-562 leukemia, 103%; with MALME-3M melanoma, 106%; in the assay on MDA-MB-231 breast it was 101%; in the assay with RXF 393 renal it was 109%; in the assay on SF-268 CNS it was 98.8%. Also, the growth was 102% in the assay on SF-295 CNS, 104% in the assay with SF-539 CNS, 107% with UACC-257 melanoma and 107% in the assay with M14 melanoma.
Take `COc1cc2oc(-c3cccc(C(=O)Nc4ccc(Br)cc4)c3)cc(=O)c2c(OC)c1OC`: the growth was 57.6% in the assay with DU-145 prostate; 48.9% in the assay with K-562 leukemia; 80.9% in the assay with MALME-3M melanoma; 30.8% in the assay on MDA-MB-231 breast; -2.47% (active) with RXF 393 renal; 61.8% with SF-268 CNS. Also, the growth was 52.9% in the assay on SF-295 CNS, 65% with SF-539 CNS, 80.1% in the assay with UACC-257 melanoma and 27% in the assay on M14 melanoma.
As for `CCOC(=O)CCN(CC(C)C)C(=S)Nc1ccccc1`, the growth with DU-145 prostate was 108%; in the assay on K-562 leukemia, 103%; in the assay with MALME-3M melanoma, 102%; with MDA-MB-231 breast, 106%; in the assay with RXF 393 renal it was 122%; in the assay with SF-268 CNS, 104%. Also, the growth was 101% in the assay on SF-295 CNS, 100% with SF-539 CNS, 102% in the assay on UACC-257 melanoma and 99% in the assay on M14 melanoma.
